Laboratory results taken from PubChem BioAssay.
Active and inactive are the calls of the source. Unless noted, no rule for the calls is given here.

Assays:
[1] = anti-His antibody binders, primary screen, artefact control for SMM control protein annotation, biochemical, small-molecule microarray, 635 nm fluorescence (AID 1128); settings: anti-His Alexa647 antibody binding, higher = more signal;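 also: score merges feature fluorescence with signal-to-noise for each printed compound spot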
[2] = test system: Human papillomavirus type 1a E7 protein (residues 1-88); assay: HPV1a E7 small-molecule binders, primary screen, biochemical, small-molecule microarray, residues 1-88, 635 nm (AID 1129); settings: small-molecule microarray binding, fluorescence 635 nm; higher = more signal
[3] = target: Focal adhesion kinase 1 (Homo sapiens) (UniProt Q05397); assay: small-molecule microarray binders of FAK, primary screen, biochemical, 635/667 nm fluorescence, BSA, DTT (AID 1130); settings: PTK2 binding, 635 nm fluorescence, higher = more signal;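 also: composite of spot emission at 667 nm and signal to noise over triplicate slides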
[4] = test system: Fibrinogen (Alexa647-labelled); assay: fibrinogen binders on compound microarrays, profiling panel, artefact control for SMM control-protein annotation, biochemical, small-molecule microarray, 635/667 nm fluorescence (AID 1131); settings: fibrinogen-A647 binding fluorescence, higher = more signal;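 also: z-score merges 667 nm fluorescence with per-spot signal-to-noise over triplicate slides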
[5] = target: Follistatin (Homo sapiens) (UniProt P19883); assay: follistatin binders on small-molecule microarrays, primary screen, biochemical, small-molecule microarray, 635/667 nm fluorescence (AID 1132); settings: FST binding, 635 nm fluorescence, higher = more signal
[6] = target: Fibroblast growth factor 2 (Homo sapiens) (UniProt P09038); assay: FGF2 binders on small-molecule microarrays, primary screen, biochemical, small-molecule microarray, 635/667 nm fluorescence (AID 1133); settings: small-molecule microarray binding, FGF2, fluorescence 635/667; higher = more signal
[7] = mitochondrial membrane potential change in A549 cells, profiling panel, cell-based, JC-1 fluorescence, basal, 24 h, 100 nL (AID 1138); settings: higher = more signal;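 also: A549 lung adenocarcinoma cells under basal conditions with no added stimulus; test concentration not given here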
[8] = test system: Lefty1; assay: Lefty1 binders on small-molecule microarrays, primary screen, biochemical, small-molecule microarray, 635/667 nm fluorescence (AID 1139); settings: small-molecule microarray binding, fluorescence 635/667; higher = more signal
[9] = test system: wheat germ agglutinin (Triticum aestivum), Alexa647-labelled; assay: wheat germ agglutinin binders on compound microarrays, profiling panel, artefact control for SMM control-protein annotation, biochemical, small-molecule microarray, 635/667 nm fluorescence (AID 1140); settings: WGA-A647 binding, 635 nm fluorescence, higher = more signal;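 also: score merges 667 nm feature emission with signal to noise over triplicate slides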
[10] = target: Luciferin 4-monooxygenase (Photinus pyralis) (UniProt P08659); assay: firefly luciferase enzyme inhibitors, primary screen, biochemical, luminescence, purified enzyme, 2006 set (AID 1141); settings: SteadyGlo luminescence, 30 min, higher = more signal, called active from +8 up or from −8 down;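 also: cell-free assay with purified firefly luciferase at 100 ng per well in PBS; test concentration not given here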
[11] = test system: Wnt5a (protein binding on small-molecule microarray); assay: Wnt5a binders on small-molecule microarray, primary screen, biophysical, 635/667 nm fluorescence (AID 1142); settings: 635 nm fluorescence, higher = more signal;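 also: fluorescence read at 667 nm with signal to noise per printed feature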
[12] = cell viability in Huh7 cells, primary screen, cytotoxicity control for HCV replication inhibitor project, CellTiter-Glo luminescence, basal, 48 h (AID 1143); settings: Huh7 HCV replicon, higher = more signal, called active from +8 up or from −8 down;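 also: Huh7 hepatoma cells carrying a hepatitis C replication reporter with no stimulus; test concentration not given here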
[13] = P. aeruginosa biofilm formation inhibitors, primary screen, PAO1 strain, BacTiter-Glo luminescence, LB-PBS (AID 1144); settings: 12 h, higher = more signal
[14] = CREB reporter modulators without forskolin, primary screen, cell-based, PC12, CRE-LacZ reporter, unstimulated (AID 1145); settings: no forskolin, luminescence, 4.5 h, higher = more signal, called active from +8 up or from −8 down
[15] = CREB reporter modulators under forskolin, primary screen, cell-based, PC12, CRE-LacZ reporter, forskolin-stimulated (AID 1146); settings: luminescence, 4.5 h, higher = more signal, called active from +8 up or from −8 down;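 also: PC12 cells with 6xCRE LacZ reporter stimulated by forskolin 10 µM; beta-galactosidase reporter signal reflecting CREB driven transcription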
[16] = target: Streptavidin (Streptomyces avidinii) (UniProt P22629); assay: streptavidin binders on small-molecule microarray, primary screen, artefact control for SMM compound annotation, biophysical, 635/667 nm fluorescence (AID 1147); settings: streptavidin binding, higher = more signal;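 also: signal reflects streptavidin binding to arrayed compounds as a control protein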
[17] = small-molecule binders of probe aInhba, primary screen, biochemical, small-molecule microarray, 635/667 nm fluorescence (AID 1148); settings: higher = more signal;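 also: score merges 667nm spot fluorescence with signal-to-noise for antibody binding to printed compounds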
[18] = target: Torsin-1A (Homo sapiens) (UniProt O14656); assay: torsin A binders from cell lysate, primary screen, small-molecule microarray, wild-type, 635/667 nm (AID 1149); settings: COS7 hTOR1A-WT lysate, 635 nm fluorescence, higher = more signal
[19] = target: Torsin-1A (Homo sapiens) (UniProt O14656); assay: small-molecule binders of mutant TOR1A in lysate, primary screen, cell lysate, small-molecule microarray, COS7 lysate, 635/667 nm fluorescence (AID 1150); settings: COS7 hTOR1A mutant lysate, 635 nm fluorescence, higher = more signal;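 also: score pools 667 nm emission and signal to noise measuring lysate protein binding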
[20] = test system: Sonic hedgehog protein (Shh); assay: small-molecule binders of Shh protein, primary screen, biochemical, small-molecule microarray, 635/667 nm fluorescence (AID 1151); settings: small-molecule microarray binding, 635 nm fluorescence; higher = more signal;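 also: Shh protein binding to compounds spotted on small-molecule microarray slides; score combines spot fluorescence intensity with signal-to-noise across triplicate slides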

Torsin-1A (Homo sapiens), sequence (O14656 whole entry, looked up): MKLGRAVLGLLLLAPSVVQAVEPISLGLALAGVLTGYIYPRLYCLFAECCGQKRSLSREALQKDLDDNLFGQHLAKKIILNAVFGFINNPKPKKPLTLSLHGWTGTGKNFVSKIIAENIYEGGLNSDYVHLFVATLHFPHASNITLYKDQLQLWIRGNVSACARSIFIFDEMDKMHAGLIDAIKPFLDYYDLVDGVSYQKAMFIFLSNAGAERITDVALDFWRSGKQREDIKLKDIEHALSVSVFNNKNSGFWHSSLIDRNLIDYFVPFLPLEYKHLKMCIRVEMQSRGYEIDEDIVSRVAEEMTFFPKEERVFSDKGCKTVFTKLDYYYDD
Fibroblast growth factor 2 (Homo sapiens), sequence (P09038 whole entry, looked up): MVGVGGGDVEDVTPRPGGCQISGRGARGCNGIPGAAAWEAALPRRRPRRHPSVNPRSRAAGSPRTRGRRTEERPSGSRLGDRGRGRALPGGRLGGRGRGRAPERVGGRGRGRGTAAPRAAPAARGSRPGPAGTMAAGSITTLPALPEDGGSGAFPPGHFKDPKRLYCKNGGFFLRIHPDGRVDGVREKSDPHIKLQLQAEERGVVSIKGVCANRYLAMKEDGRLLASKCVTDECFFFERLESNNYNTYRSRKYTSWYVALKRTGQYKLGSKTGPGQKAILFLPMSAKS
Follistatin (Homo sapiens), sequence (P19883 whole entry, looked up): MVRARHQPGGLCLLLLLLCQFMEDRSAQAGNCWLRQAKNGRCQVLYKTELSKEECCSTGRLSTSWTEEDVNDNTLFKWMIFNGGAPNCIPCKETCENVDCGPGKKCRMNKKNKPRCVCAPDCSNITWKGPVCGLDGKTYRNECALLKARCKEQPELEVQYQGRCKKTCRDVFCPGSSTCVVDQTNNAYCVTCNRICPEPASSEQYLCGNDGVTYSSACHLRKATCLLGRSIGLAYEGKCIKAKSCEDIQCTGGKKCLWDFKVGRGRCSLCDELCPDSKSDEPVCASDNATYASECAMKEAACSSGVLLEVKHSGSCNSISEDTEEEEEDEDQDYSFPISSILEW
Focal adhesion kinase 1 (Homo sapiens), sequence (Q05397 whole entry, looked up): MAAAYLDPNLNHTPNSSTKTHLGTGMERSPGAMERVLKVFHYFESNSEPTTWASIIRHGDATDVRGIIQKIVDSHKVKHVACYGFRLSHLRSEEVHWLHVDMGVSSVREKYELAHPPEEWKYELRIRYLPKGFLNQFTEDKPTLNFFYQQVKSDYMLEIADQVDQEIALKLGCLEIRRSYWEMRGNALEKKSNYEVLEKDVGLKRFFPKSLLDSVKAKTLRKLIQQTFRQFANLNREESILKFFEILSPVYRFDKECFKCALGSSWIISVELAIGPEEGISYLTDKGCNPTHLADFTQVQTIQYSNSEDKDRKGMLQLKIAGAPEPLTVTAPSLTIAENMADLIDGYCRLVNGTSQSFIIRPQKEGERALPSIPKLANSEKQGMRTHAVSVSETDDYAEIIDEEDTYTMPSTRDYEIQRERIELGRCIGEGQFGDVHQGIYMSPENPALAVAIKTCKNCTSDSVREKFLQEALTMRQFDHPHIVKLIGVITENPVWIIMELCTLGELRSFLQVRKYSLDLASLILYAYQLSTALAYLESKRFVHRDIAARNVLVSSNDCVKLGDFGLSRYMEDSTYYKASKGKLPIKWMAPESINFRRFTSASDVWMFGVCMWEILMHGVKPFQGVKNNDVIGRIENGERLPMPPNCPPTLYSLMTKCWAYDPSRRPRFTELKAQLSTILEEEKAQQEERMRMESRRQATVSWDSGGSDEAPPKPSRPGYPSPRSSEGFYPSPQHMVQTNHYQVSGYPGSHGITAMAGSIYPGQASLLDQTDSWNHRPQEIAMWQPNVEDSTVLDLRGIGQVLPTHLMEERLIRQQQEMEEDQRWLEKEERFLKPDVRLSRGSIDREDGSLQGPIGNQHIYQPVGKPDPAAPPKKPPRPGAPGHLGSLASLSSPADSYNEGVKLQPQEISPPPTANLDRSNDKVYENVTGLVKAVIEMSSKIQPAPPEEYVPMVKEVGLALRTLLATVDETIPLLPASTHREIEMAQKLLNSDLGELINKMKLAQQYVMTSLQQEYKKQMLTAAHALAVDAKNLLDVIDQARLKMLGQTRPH
Luciferin 4-monooxygenase (Photinus pyralis), sequence (P08659 whole entry, looked up): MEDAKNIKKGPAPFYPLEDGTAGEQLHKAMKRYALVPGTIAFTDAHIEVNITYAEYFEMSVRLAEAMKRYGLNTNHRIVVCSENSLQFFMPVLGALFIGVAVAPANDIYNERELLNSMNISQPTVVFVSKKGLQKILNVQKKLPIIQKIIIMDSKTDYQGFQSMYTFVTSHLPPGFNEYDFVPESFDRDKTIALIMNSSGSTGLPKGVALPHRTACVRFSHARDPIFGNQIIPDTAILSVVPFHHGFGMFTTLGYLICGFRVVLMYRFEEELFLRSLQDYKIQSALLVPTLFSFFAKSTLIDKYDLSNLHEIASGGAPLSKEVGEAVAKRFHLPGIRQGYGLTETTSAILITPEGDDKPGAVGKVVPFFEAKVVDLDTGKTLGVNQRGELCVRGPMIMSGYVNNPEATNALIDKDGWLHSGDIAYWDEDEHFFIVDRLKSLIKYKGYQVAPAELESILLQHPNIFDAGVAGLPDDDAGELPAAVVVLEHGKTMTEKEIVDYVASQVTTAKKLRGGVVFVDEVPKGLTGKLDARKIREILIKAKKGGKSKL
Streptavidin (Streptomyces avidinii), sequence (P22629 whole entry, looked up): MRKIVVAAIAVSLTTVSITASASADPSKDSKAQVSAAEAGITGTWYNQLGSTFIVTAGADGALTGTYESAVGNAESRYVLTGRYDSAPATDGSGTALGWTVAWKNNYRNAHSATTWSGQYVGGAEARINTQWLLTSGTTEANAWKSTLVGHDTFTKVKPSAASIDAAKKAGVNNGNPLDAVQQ

| Compound | composite z-score [1] | composite z-score [2] | composite z-score [3] | composite z-score [4] | composite z-score [5] | composite z-score [6] | z-score [7] | composite z-score [8] | composite z-score [9] | z-score [10] | composite z-score [11] | z-score [12] | z-score [13] | z-score [14] | z-score [15] | composite z-score [16] | composite z-score [17] | composite z-score [18] | composite z-score [19] | composite z-score [20] |
| --- | --- | --- | --- | --- | --- | --- | --- | --- | --- | --- | --- | --- | --- | --- | --- | --- | --- | --- | --- | --- |
| CCOC(=O)C[C@H]1[C@H](OC(=O)c2cc3ccccc3oc2=O)[C@@H](NC(=O)Cc2ccc(OC)cc2)c2cc(OCCCO)ccc2N1C(=O)c1ccc2ccccc2n1 | 1.37 | 0.649 | 0.199 | 0.122 | 0.93 | 0.956 | -0.013 | 0.838 | 0.0863 | 0.0113 (inactive) | 0.34 | 0.0642 (inactive) | 0.177 (inactive) | 11.5 (active) | -0.906 (inactive) | 0.14 | 0.0275 | 0.0518 | 0.161 | 0.479 |
| COCCOC(=O)N1C(=O)[C@@]2(c3cc(C#CC4=CCCCC4)ccc31)[C@H](c1ccc(OCCO)cc1)N1[C@H](c3ccccc3)[C@H](c3ccccc3)OC(=O)[C@H]1[C@@H]2C(=O)N1CCN(c2ncccn2)CC1 | 0.433 | 1.15 | 0.067 | 0.574 | 1.29 | 0.692 | -1.27 | 0.853 | 0.5 | -2.01 (inactive) | 0.323 | -1.24 (inactive) | 1.04 (inactive) | 0.212 (inactive) | -0.674 (inactive) | 0.0363 | 0.0649 | 0.767 | 0.501 | 0.772 |
| Cc1ccc(S[C@]2(C(=O)NCC(F)(F)F)CC(=O)N(Cc3ccccc3)[C@@H]2c2ccc(CO)cc2I)cc1 | 0.905 | 0.676 | -0.315 | 0.0957 | -0.0488 | -0.177 | 0.16 | -0.779 | 0.626 | 0.424 (inactive) | 0.0543 | -1.22 (inactive) | 0.479 (inactive) | -0.581 (inactive) | 1.83 (inactive) | -0.119 | 0.0228 | -0.565 | -0.49 | 0.237 |
| [N-]=[N+]=Nc1ccccc1C[C@]1(C(=O)N2CCOCC2)N=C(c2ccc(OCCCO)cc2)O[C@H]1c1ccccc1 | 2.06 | 1.21 | 0.3 | 0.905 | 1.42 | 1.81 | 2.81 | 0.435 | 1.2 | -2.31 (inactive) | 1.01 | -3.57 (inactive) | 0.567 (inactive) | 0.204 (inactive) | -0.0807 (inactive) | 0.65 | -0.0279 | 1.14 | 0.272 | 0.276 |
| C[N+](C)(C)CCCCCCNC(=O)[C@H]1C[C@H]2C(=O)NCC(=O)N2[C@H]1c1ccc(O)cc1 | 2.46 | 0.996 | -0.0037 | 0.211 | 1.37 | 1.67 | -1 | 1.59 | 0.195 | 0.836 (inactive) | 0.119 | -0.274 (inactive) | 0.0567 (inactive) | -1.35 (inactive) | 0.444 (inactive) | -0.337 | -0.354 | 0.261 | 0.349 | 2.09 |
